FadD28 binding – M. tuberculosis FadD28 bisubstrate binding inhibition; FadD28 bisubstrate probe binding, fluorescence polarization; inhibition, % at 12.5 µM; 0.22% of 360,000 active; in the data active = inhibition above about 8.5%, passing the limit was not always enough; inconclusive = no clear call, values can overlap the other calls
MazF activator – activators of E. coli MazEF toxin-antitoxin RNase | FAM/BHQ RNA-DNA oligo cleavage fluorescence, 5 h | activation, % at 20 µM | 0.32% of 350,000 active; in the data active = activation above about 50%
Target sequence (P0AE70 whole entry, looked up): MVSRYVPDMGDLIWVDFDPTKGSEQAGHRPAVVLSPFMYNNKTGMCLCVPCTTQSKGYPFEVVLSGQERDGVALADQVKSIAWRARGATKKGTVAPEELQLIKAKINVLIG
DUSP3 inh – inhibitors of human VHR1 phosphatase (DUSP3); recombinant VHR phosphatase, pNPP absorbance; inhibition, % at 13.3 µM; 0.52% of 290,000 active; AID 1654; in the data active = inhibition above about 50%
Target sequence (P51452 whole entry, looked up): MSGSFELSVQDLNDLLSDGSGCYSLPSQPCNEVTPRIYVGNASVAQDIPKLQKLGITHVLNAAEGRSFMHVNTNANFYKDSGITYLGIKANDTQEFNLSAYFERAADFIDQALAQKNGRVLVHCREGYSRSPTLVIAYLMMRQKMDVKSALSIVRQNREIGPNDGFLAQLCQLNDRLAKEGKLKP
Mtb BioA inh – BioA (M. tuberculosis) enzyme inhibition; purified M. tuberculosis BioA enzyme, plate reader; inhibition, % at 9.99 µM; 0.096% of 360,000 active; AID 602481; in the data active = inhibition above about 40%; inconclusive = no clear call, values can overlap the other calls
TcdB GH inh – inhibitors of Clostridioides difficile toxin B glycohydrolase; TcdB glycohydrolase enzymatic assay, plate reader; inhibition, % at 9.99 µM; 0.24% of 350,000 active; in the data active = inhibition above about 10%
Y pestis TopoI – inhibitors of Yersinia pestis topoisomerase I | Y. pestis Topo-I cleavage product accumulation, plate reader | activity, % at 10 µM | 0.064% of 360,000 active; in the data active = activity above about 50%, passing the limit was not always enough; inconclusive = no clear call, values can overlap the other calls
Numbers without * were called inactive; i = inactive; ? = inconclusive; nt = no result shown; + = active, no number. Sampled rows, rich in hits. Any-hit rate of the full collection: about 1%.

SMILES	FadD28 binding	MazF activator	DUSP3 inh	Mtb BioA inh	TcdB GH inh	Y pestis TopoI
Cc1ccc(/C=N/NC(=O)c2cccc(S(=O)(=O)Nc3ccccc3Cl)c2)o1	3	5	15	0	12*	5
CO[C@H]1CN(C)C(=O)c2ccc(NC(=O)C3CC3)cc2OC[C@H](C)N(C)C[C@H]1C	nt	nt	nt	-4	-1	nt
CO[C@H]1CN(C)C(=O)c2ccc(NC(C)=O)cc2OC[C@@H](C)N(S(=O)(=O)c2cn(C)cn2)C[C@@H]1C	nt	nt	nt	5	0	nt
CN(C)C(=O)C[C@@H]1CC[C@@H]2[C@H](COc3ccc(NC(=O)c4ccc(F)c(F)c4)cc3C(=O)N2C)O1	nt	nt	nt	11	-1	nt
COC(=O)C1=C(C)N(CC(C)C)C(=O)/C1=C\c1cccs1	-4	-5	12	0	nt	-3
CC(=O)c1ccc(N2CCN(C(=O)c3ccco3)CC2)c(F)c1	-3	-3	-12	21	nt	0
CCCc1[nH]nc2c1C(c1ccccc1OC)C(C#N)=C(N)O2 (stereo not given)	-4	7	21	0	nt	1
O=C(C[C@@H]1CC[C@@H]2[C@H](COC[C@@H](O)CN2Cc2ccc(Oc3ccccc3)cc2)O1)Nc1nccs1	nt	nt	nt	0	-1	nt
CCOc1ccc(/C=N/n2nnnc2N)cc1OCC	0	1	18	0	0	-5
CO[C@@H]1CN(C)C(=O)c2ccc(NC(=O)C3CC3)cc2OC[C@@H](C)N(CCC(F)(F)F)C[C@H]1C	nt	nt	nt	nt	-2	nt
O=C(CSc1ccc2nnc(-c3ccc(F)cc3)n2n1)N1CCOCC1	-2	1	nt	4	24*	8
Cc1cccc(NC(=O)CCNS(=O)(=O)c2cccc3nonc23)c1	-2	-13	-24	1	2	8
CCOc1ccc(NC(=O)NCC2CCN(Cc3ccc(F)cc3)CC2)cc1	-1	6	57*	-1	1	0
Cc1cc(C)c2cc3c(N)c(C(=O)N4CCOCC4)sc3nc2c1	-1	15	18	nt	1	-7
CCCCCC(=O)Nc1cc(S(=O)(=O)N2CCCCC2)ccc1N1CCCCC1	0	1	nt	-2	0	28
CCOC(=O)[C@@H]1[C@@H]2C=C[C@]3(O2)[C@H](C(=O)NCc2ccccc2)N(CCCCCCO)C(=O)[C@@H]13	nt	nt	nt	nt	1	nt
CCCNC(=O)N[C@H]1CC[C@H](CC(=O)NC2CCCCC2)O[C@H]1CO	nt	nt	nt	-3	1	nt
CC(C)C#Cc1cnc2c(c1)C(=O)N([C@H](C)CO)C[C@@H](C)[C@@H](CN(C)C(=O)c1ccccc1F)O2	nt	nt	nt	2	1	nt
CCN1CCCC1CNC(=O)c1cc([N+](=O)[O-])c(N(C)C)cc1OC (stereo not given)	0	10	57*	-1	1	9
CN(C)Cc1c(C(=O)N/N=C/c2cccc(OCc3ccc(F)cc3)c2)nnn1-c1nonc1N	-1	99*	21	5	0	14
Oc1ccc(/C=N/Nc2ncnc3nc[nH]c23)cc1	-1	17	25	-1	10*	-11
CCN1/C(=C\c2ccc3cc(C)ccc3[n+]2CC)Sc2cc(C)c(C)cc21	1	82*	16	2	-4	3
O=C1C=C(N2CC2)c2ccccc2C1=O	8.9*	4	nt	-1	-1	-15
O=C(C[C@@H]1CC[C@H]2[C@@H](COC[C@H](O)CN2C(=O)Nc2ccc(C(F)(F)F)cc2)O1)NCCc1ccncc1	nt	nt	nt	-3	-1	nt
CC(=O)N1[C@H](C(=O)N2CCc3ccccc3C2)[C@@H](CO)[C@@H]2Cn3c(ccc(-c4cccnc4)c3=O)[C@@H]21	nt	nt	nt	1	2	nt
SMILES	FadD28 binding	MazF activator	DUSP3 inh	Mtb BioA inh	TcdB GH inh	Y pestis TopoI
COCC(=O)Nc1ccc2c(c1)OC[C@H](C)N(Cc1ccccc1F)C[C@H](C)[C@H](OC)CN(C)C2=O	nt	nt	nt	nt	0	nt
COCC(=O)N1CC2(C1)[C@@H](c1ccc(-c3ccccc3)cc1)[C@H](CO)N2C(C)=O	nt	nt	nt	nt	-1	nt
O=C(O)c1cccc(-n2cccc2/C=C/[N+](=O)[O-])c1	13*	-12	4	nt	0	-12
CN(C)CC(=O)N1CC2(C1)[C@H](c1ccccc1)[C@H](CO)N2S(=O)(=O)c1ccccc1	nt	nt	nt	nt	-1	nt
COc1cc(C2C(C#N)=C(N)Oc3n[nH]c(-c4cccs4)c32)cc(OC)c1O (stereo not given)	0	60*	7	0	-40	7
O=C(Nc1nccs1)c1ccc(NC(=O)C2CC=CCC2C(=O)O)cc1 (stereo not given)	-3	1	53*	nt	1	0
C[C@@H]1CN([C@@H](C)CO)C(=O)c2c(c3ccccc3n2C)-c2ccccc2CO[C@@H]1CN(C)C(=O)c1cc(Cl)cc(Cl)c1	nt	nt	nt	nt	-2	nt
CCOC(=O)/C(C#N)=N/Nc1ccccc1OC	-1	65*	-5	-1	1	2
COC(=O)c1ccc(OC(=O)c2ccc(OC)cc2)c(OC)c1	-2	1	6	nt	11*	1
CN(C)CCCNC(=O)C[C@H]1CC[C@@H]2[C@H](COC[C@H](O)CN2CC2CCCC2)O1	nt	nt	nt	1	-3	nt
Oc1ccc(/C=N/Nc2ccnc3cc(Cl)ccc23)cc1O	12*	-2	11	nt	0	-22
CCN1CCCC1CN(Cc1cc2c(C)cc(C)cc2[nH]c1=O)C(=O)NC1CCCCC1 (stereo not given)	-3	59*	0	nt	nt	27
COc1cccc(/C=N/NC(=O)c2ccc3nc[nH]c3c2)c1O	-4	-5	5	1	-3	-7
Cc1ccc2c(c1)CC1(CN2C)C(=O)NC(=O)N(c2ccccc2C)C1=O (stereo not given)	-4	1	14	-1	nt	-5
CCSc1ccc2c(c1)N(CCCN1CCN(C)CC1)c1ccccc1S2	-2	39	nt	4	-20	-5
CC(=O)c1cc(NC(=O)c2cccc(C(F)(F)F)c2)c(=O)oc1/C=C/N(C)C	-3	180*	31	0	nt	6
CCCc1[nH]nc2c1C(c1ccc(O)c(OC)c1)C(C#N)=C(N)O2 (stereo not given)	-5	53*	14	nt	nt	-6
COc1cc([N+](=O)[O-])ccc1NC(=O)Oc1ccc(NC(C)=O)cc1	-1	3	5	2	10*	-1
CC(Cc1ccc(O)cc1)NCC(O)c1ccc(O)c(O)c1 (stereo not given)	8.2*	1	nt	-1	-7	-6
O=[N+]([O-])c1ccc(/C=N/n2c(CO)nc3ccccc32)s1	-1	99*	48	-2	nt	-2
CC1CCN(c2ccc3c(c2)S(=O)(=O)c2cccc(C(=O)NCc4cccc(F)c4)c2C3=O)CC1	-3	97*	nt	-5	2	41
CC=Cc1ccc2n(c1=O)C[C@H]1[C@H](CO)[C@@H](C(=O)NC3CCC3)N(Cc3ccncc3)[C@@H]21 (mixture of isomers)	nt	nt	nt	nt	0	nt
C/C(=N\Nc1ccc(C(=O)O)cc1)c1ccc2c(c1)Nc1ccccc1S2	20*	-7	14	7	2	-5
CSc1ccccc1NC(=O)COC(=O)c1ccccc1O	-4	9	18	nt	0	0
